Structures are written as SMILES. ± gives the standard deviation of the averaged measurements.

This assay relates to Caenorhabditis elegans N2. Briefly: egg-laying rate relative to DMSO control (serotonin + nicotine background) (fraction of control); higher = more egg-laying. The conditions noted are these: background: 12.3 mM serotonin + 7.7 mM nicotine; 60 µM; 1 h. On the procedure:
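About 20 young-adult wild-type C. elegans (N2) per well in 96-well plates were exposed to 60 uM compound for 1 h at room temperature, either in M9 buffer (to find stimulators) or in 12.3 mM serotonin + 7.7 mM nicotine (NS, to find inhibitors). Eggs per worm per hour were counted by automated imaging and normalised to the mean of proximal DMSO control wells. Values average the primary screen and two retests of the worm-active (wactive) Egl modulators.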
Consider `CCOc1ccc(C(=O)c2cccs2)cc1` [wact-471], for which the egg-laying rate turned out to be 1.02 ± 0.22.
For `Cc1ccccc1C(=O)NCCc1ccccc1` [wact-406] the value was 0.394 ± 0.22; for `CCc1ccc(-c2cn3ccsc3n2)cc1` [wact-434], 0.474 ± 0.18.
For `c1ccc(CSc2nnc(-c3ccccc3)o2)cc1` [wact-38] the value was 0.966 ± 0.24.
Regarding `Cc1ccc(-c2cnc(-c3ccncc3)o2)cc1` [wact-23], the egg-laying rate was found to be 0.55 ± 0.19.
For `O=C(Nc1cccc(Cl)c1)N1CCN(c2ccc([N+](=O)[O-])cc2)CC1` [wact-31] the value was 1.03 ± 0.29; for `O=[N+]([O-])c1ccc(-n2ccc3ccccc32)cc1` [wact-213], 0.444 ± 0.061.
For `Clc1ccc(-c2cn3ccsc3n2)cc1` [wact-1] the value was 0.584 ± 0.24; for `O=[N+]([O-])c1ccc(N2CCN(CC3CC4C=CC3C4)CC2)cc1` (stereo not given) [wact-46], 1.34 ± 0.22.
In the case of `O=C1CC(N2CCN(c3ccc([N+](=O)[O-])cc3)CC2)C(=O)N1c1ccccc1F` (stereo not given) [wact-56], the egg-laying rate amounted to 1.06 ± 0.17.
On to `O=[N+]([O-])c1ccc(N2CCN(CC3CC=CCC3)CC2)cc1` (stereo not given) [wact-47], for which the egg-laying rate was found to be 1.13 ± 0.076.
For `COc1ccc(C=Cc2ccccn2)cc1` [wact-622] the value was 0.373 ± 0.18; for `O=[N+]([O-])c1ccc(N2CCN(CC3CCCCC3)CC2)cc1` [wact-45], 0.994 ± 0.16; for `Ic1cccc(-c2nnc(-c3ccccc3)o2)c1` [wact-51], 0.995 ± 0.094.
With `O=[N+]([O-])c1ccc(CSc2ccc(Cl)cc2)cc1` [wact-3], the egg-laying rate worked out at 0.473 ± 0.36.
For `c1csc(-c2cnc3ccccc3n2)c1` [wact-21] the value was 0.816 ± 0.081; for `CCCCOC(=O)Nc1ccc([N+](=O)[O-])cc1` [wact-419], 0.733 ± 0.18; for `CCSc1nnc(-c2ccc(Cl)cc2Cl)o1` [wact-4], 0.795 ± 0.052.
For `Cc1ccccc1C(=O)NCCSC1CCCCC1` [wact-494] the value was 0.524 ± 0.2; for `O=[N+]([O-])c1ccc(N2CCc3ccccc3C2)nc1` [wact-421], 0.435 ± 0.099.
For the compound `O=C(Nc1ccc(I)cc1)c1ccco1` [wact-27], the egg-laying rate is 0.759 ± 0.099.
For `Fc1ccc(-c2cn3ccsc3n2)cc1` [wact-433] the value was 0.471 ± 0.016; for `CCC1CCC(N2CCN(c3ccc([N+](=O)[O-])cc3)CC2)CC1` (stereo not given) [wact-6], 0.999 ± 0.56; for `Cc1ccn2cc(-c3ccc(F)cc3)nc2c1` [wact-436], 0.478 ± 0.25.
For `Brc1cccc(-c2cn3ccccc3n2)c1` [wact-435] the value was 0.712 ± 0.25.

For the origin of these results see the supplement of paper PMC9402605.
